# Assay results: PubChem BioAssay AID1345085 (National Center for Advancing Translational Sciences (NCATS), 2018)
# Inconclusive results are not listed. Activity calls are given as the source filed them. The call rests on the fitted dose curve; in most records, active means well fitted cell-killing curve with a large enough effect; inconclusive means small, poorly fitted or top-dose-only effect, or effect the other way; inactive means no such curve, though single readings can be large or run the other way. *1 amine or outer side, *2 acyl side, *3 side chain or, on linkers, in order; H or OH if unused. Where a SMILES comes first, the peptide text is derived from it. Bridges are numbered along the chain shown (N, C = ends). Roman numbers before positions name the chains, in order. [ ]: non-standard residue; d: D form. Actinocin(9to1) = Cc1c2oc3c(C)ccc(C(=O)[*:1])c3nc-2c(C(=O)[*:2])c(N)c1=O; NMeV = CN[C@H](C(=O)O)C(C)C; Sar = CNCC(=O)O
# Test system: PA-1
# Assay: Confirmatory qHTS for gynecologic anti-cancer compounds from libraries of approved drugs and bioactive compounds; further: nearly all actives have a fitted effect of over 55% in size
# Settings: gynecologic cancer cell panel viability, ATPlite luminescence, 48 h; series mostly up to 57.6 µM
# Summary of the method: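 ATPlite luminescence read-out of cell viability; IC50 from 11-point 1:3 titrations, 57.5 uM to 0.977 nM, 48 h compound exposure at 37 C, 5% CO2. Cells seeded at 1,000/well 16 h before dosing.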
# Potency means the concentration at half of the fitted maximal effect.
row,SMILES,Potency
1,COc1ccc(-c2nc3ccc(C4=NNC(=O)CC4C)cc3[nH]2)cc1 (configuration not stated),21.7 µM (active)
2,Cc1cc(CN2CCN(c3c(Br)cnc4nc(-c5ccc(N6CCN(C)CC6)cc5)[nH]c34)CC2)no1,17.2 µM (active)
3,Cn1cnc([N+](=O)[O-])c1Sc1ncnc2nc[nH]c12,5.44 µM (active)
4,O=c1[nH]c(=O)n([C@H]2C[C@H](O)[C@@H](CO)O2)cc1C(F)(F)F,1.93 µM (active)
5,CC(C)C[C@H](NC(=O)[C@H](Cc1ccccc1)NC(=O)c1cnccn1)B(O)O,0.0385 µM (active)
6,COc1cc2c(c(OC)c1OC)-c1ccc(OC)c(=O)cc1[C@@H](NC(C)=O)CC2,0.126 µM (active)
7,OCc1ccc(-c2ccc(-c3ccc(CO)s3)o2)s1,inactive
8,CN1CCCC(n2nc(Cc3ccc(Cl)cc3)c3ccccc3c2=O)CC1 (configuration not stated),27.3 µM (active)
9,c1cc(N[C@@H]2CCNC2)nc(-c2cnc3ccc(-c4cn[nH]c4)cn23)c1,1.72 µM (active)
10,COc1cc2nccc(Oc3ccc(NC(=O)C4(C(=O)Nc5ccc(F)cc5)CC4)cc3)c2cc1OC,10.9 µM (active)
11,Cc1nc(N)nc(N)c1-c1ccc(Cl)c(Cl)c1,1.37 µM (active)
12,COc1cc(N2CCC(N3CCN(C)CC3)CC2)ccc1Nc1ncnc(Nc2ccccc2S(=O)(=O)C(C)C)n1,9.68 µM (active)
13,CCC(=O)N1CCN(c2ccc(-n3c(=O)ccc4cnc5ccc(-c6cnc7ccccc7c6)cc5c43)cc2C(F)(F)F)CC1,0.627 µM (active)
14,"Cc1c2oc3c(C)ccc(C(=O)N[C@@H]4C(=O)N[C@H](C(C)C)C(=O)N5CCC[C@H]5C(=O)N(C)CC(=O)N(C)[C@@H](C(C)C)C(=O)O[C@@H]4C)c3nc-2c(C(=O)N[C@@H]2C(=O)N[C@H](C(C)C)C(=O)N3CCC[C@H]3C(=O)N(C)CC(=O)N(C)[C@@H](C(C)C)C(=O)O[C@@H]2C)c(N)c1=O (I: T[dV]P[Sar][NMeV] / II: T[dV]P[Sar][NMeV]; ester I:1-I:C, II:1-II:C; linker I:N-II:N via Actinocin(9to1))",0.0968 µM (active)
15,Cc1nc(NC(=O)N2CCCC2C(N)=O)sc1-c1ccnc(C(C)(C)C(F)(F)F)c1 (configuration not stated),27.3 µM (active)
16,CN(NC(=O)CC(=O)NN(C)C(=S)c1ccccc1)C(=S)c1ccccc1,0.0544 µM (active)

row,SMILES,Potency
1,CC(C)(C)C(=O)OCOP(=O)(COCCn1cnc2c(N)ncnc21)OCOC(=O)C(C)(C)C,6.85 µM (active)
2,C[C@@]1(C(=O)Nc2ccc(F)nc2)CCCN1c1nc(Nc2cc(C3CC3)[nH]n2)c2cccn2n1,0.0343 µM (active)
3,COc1cc(C(=O)N2CCC(N3CCN(C)CC3)CC2)ccc1Nc1ncc2c(n1)N(C)c1ccccc1C(=O)N2C,9.68 µM (active)
4,Cc1cnc(Nc2ccc(F)cc2Cl)nc1-c1c[nH]c(C(=O)NC(CO)c2cccc(Cl)c2)c1 (configuration not stated),24.3 µM (active)
5,S=c1nc[nH]c2nc[nH]c12,3.85 µM (active)
6,OCCNC1CCCc2c1[nH]c1ccc(-c3ccccc3)cc21 (configuration not stated),27.3 µM (active)
7,COc1ccc2c(c1OC)C(=O)O[C@@H]2[C@H]1c2c(cc3c(c2OC)OCO3)CCN1C,24.3 µM (active)
8,NC(=O)c1ccc2nc(-c3ccc(Oc4ccc(Cl)cc4)cc3)[nH]c2c1,6.85 µM (active)
9,Cc1csc(NC(=O)c2sc3nc4c(c(C(F)(F)F)c3c2N)CCC4)n1,3.43 µM (active)
10,NS(=O)(=O)c1ccc(Nc2nc(OCC3CCCCC3)c3[nH]cnc3n2)cc1,inactive
11,CCS(=O)(=O)c1cccc(-c2cc(C(=O)NC3CCN(C)CC3)c(C)c3[nH]c4ncc(C)cc4c23)c1,1.06 µM (active)
12,CC(=O)c1cnc2ccc(-c3cc(Cl)c(O)c(Cl)c3)nc2c1NC1CCC(CN(C)C)CC1 (configuration not stated),0.222 µM (active)
13,COc1cccc2c1C(=O)c1c(O)c3c(c(O)c1C2=O)C[C@@](O)(C(=O)CO)C[C@@H]3O[C@H]1C[C@H](N)[C@H](O[C@@H]2CCCCO2)[C@H](C)O1,0.685 µM (active)
14,Nc1nccc(Oc2ccc(NC(=O)c3c[nH]cc(-c4ccc(F)cc4)c3=O)cc2F)c1Cl,3.06 µM (active)
15,CNC(=O)c1nn(C)c2c1C(C)(C)Cc1cnc(Nc3ccc(N4CCN(C)CC4)cc3)nc1-2,0.769 µM (active)
16,Nc1ccc(-c2ccc3ncc4ccc(=O)n(-c5cccc(C(F)(F)F)c5)c4c3c2)cn1,0.863 µM (active)
